Calls of active or inactive are those of the source.
Experiments:
[1] = E. coli DRC41 culture turbidity changes, primary screen, E. coli filamentation inducer project, strain DRC41, OD650, 48 h (AID 1152);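 also: E. coli MC1000 strain DRC41 lacking acrAB efflux pump and sulA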; conditions: E. coli DRC41 (acrAB sulA), higher = more signal, called active from +8 up or from −8 down
[2] = small-molecule binders of probe aLefty1, primary screen, biochemical, small-molecule microarray, 635/667 nm fluorescence (AID 1153); conditions: higher = more signal;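 also: score merges spot fluorescence with signal-to-noise ratio from the scanned slide images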
[3] = PSAC antagonists in infected red cells, primary screen, cell-based, P. falciparum Indochina, OD700, 1 h (AID 1154); conditions: P. falciparum Indochina infected RBC osmotic lysis, higher = more signal, called active from +8 up or from −8 down
[4] = PSAC antagonists in infected red cells, primary screen, cell-based, P. falciparum Indochina, OD700, 2 h (AID 1155);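 also: lysis reports solute entry through the parasite surface anion channel PSAC; channel blockers reduce lysis of infected cells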; conditions: P. falciparum Indochina infected erythrocytes, osmotic lysis OD700; higher = more signal, called active from +8 up or from −8 down
[5] = osmotic lysis modulators in infected erythrocytes, primary screen, PSAC antagonist project, cell-based, P. falciparum Indochina, OD700, 3 h (AID 1156); conditions: higher = more signal, called active from +8 up or from −8 down
[6] = PSAC antagonists in infected red cells, primary screen, cell-based, P. falciparum Indochina, OD700, 18 h (AID 1157); conditions: P. falciparum Indochina infected erythrocytes, osmotic lysis OD700, 18 h; higher = more signal, called active from +8 up or from −8 down
[7] = modulators of S6 phosphorylation in cells, primary screen, cell-based, A549, cytoblot, luminescence, serum-stimulated (AID 1158); conditions: A549 phospho-S6 cytoblot, 5 h, higher = more signal;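 also: serum-stimulated A549 lung adenocarcinoma cells; signal is phosphorylated S6 detected by cytoblot immunostaining with HRP secondary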
[8] = target: NADPH oxidase 2 (Homo sapiens) (UniProt P04839); assay: NOX2-dependent H2O2 signal modulators, primary screen, NOX inhibitor project, cell-based, HEK293-NOX2, PMA-stimulated, Amplex Red fluorescence (AID 1159); conditions: 45 min, higher = more signal, called active from +8 up or from −8 down; also: test concentration not given here
Chain of NADPH oxidase 2 (Homo sapiens) (P04839 whole entry, looked up): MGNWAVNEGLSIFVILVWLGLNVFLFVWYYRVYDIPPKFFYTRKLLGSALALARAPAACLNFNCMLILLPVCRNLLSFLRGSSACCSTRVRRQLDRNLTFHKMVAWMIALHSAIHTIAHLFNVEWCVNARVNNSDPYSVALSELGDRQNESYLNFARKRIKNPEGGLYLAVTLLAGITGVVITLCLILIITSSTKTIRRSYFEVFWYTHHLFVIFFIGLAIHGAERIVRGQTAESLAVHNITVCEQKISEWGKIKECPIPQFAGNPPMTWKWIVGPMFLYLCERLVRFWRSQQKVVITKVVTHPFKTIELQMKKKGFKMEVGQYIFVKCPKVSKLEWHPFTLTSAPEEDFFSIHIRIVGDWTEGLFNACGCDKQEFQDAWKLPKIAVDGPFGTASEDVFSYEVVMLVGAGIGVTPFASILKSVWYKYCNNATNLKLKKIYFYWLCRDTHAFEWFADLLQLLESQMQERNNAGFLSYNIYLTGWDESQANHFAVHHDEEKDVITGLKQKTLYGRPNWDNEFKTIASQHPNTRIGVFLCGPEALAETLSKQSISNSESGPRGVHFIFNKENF

[9] = target: NADPH oxidase 4 (Homo sapiens) (UniProt Q9NPH5); assay: NOX4-dependent H2O2 signal modulators, primary screen, NOX inhibitor project, cell-based, HEK293-NOX4, tetracycline-induced, Amplex Red fluorescence (AID 1160); conditions: 45 min, higher = more signal, called active from +8 up or from −8 down
Chain of NADPH oxidase 4 (Homo sapiens) (Q9NPH5 whole entry, looked up): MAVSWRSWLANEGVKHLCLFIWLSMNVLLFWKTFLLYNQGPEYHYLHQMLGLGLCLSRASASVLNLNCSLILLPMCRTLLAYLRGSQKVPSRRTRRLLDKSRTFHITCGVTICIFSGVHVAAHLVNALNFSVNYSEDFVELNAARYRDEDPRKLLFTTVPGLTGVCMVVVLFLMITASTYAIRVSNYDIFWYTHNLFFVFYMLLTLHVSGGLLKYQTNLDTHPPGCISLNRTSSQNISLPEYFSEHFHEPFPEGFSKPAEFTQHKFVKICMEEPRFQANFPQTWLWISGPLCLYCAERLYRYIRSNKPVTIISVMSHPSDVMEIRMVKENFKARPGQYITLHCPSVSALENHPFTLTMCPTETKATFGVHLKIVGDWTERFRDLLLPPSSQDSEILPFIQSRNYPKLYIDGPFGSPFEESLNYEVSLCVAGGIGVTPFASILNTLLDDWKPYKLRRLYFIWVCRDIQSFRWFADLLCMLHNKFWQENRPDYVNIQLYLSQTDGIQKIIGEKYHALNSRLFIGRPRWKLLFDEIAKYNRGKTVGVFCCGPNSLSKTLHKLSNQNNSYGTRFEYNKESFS

[10] = target: NADPH oxidase 5 (Homo sapiens) (UniProt Q96PH1); assay: NOX5-dependent H2O2 signal modulators, primary screen, NOX inhibitor project, cell-based, HEK293-NOX5, Amplex Red fluorescence (AID 1161); conditions: HEK293-NOX5, ionomycin, 45 min, higher = more signal
Chain of NADPH oxidase 5 (Homo sapiens) (Q96PH1 whole entry, looked up): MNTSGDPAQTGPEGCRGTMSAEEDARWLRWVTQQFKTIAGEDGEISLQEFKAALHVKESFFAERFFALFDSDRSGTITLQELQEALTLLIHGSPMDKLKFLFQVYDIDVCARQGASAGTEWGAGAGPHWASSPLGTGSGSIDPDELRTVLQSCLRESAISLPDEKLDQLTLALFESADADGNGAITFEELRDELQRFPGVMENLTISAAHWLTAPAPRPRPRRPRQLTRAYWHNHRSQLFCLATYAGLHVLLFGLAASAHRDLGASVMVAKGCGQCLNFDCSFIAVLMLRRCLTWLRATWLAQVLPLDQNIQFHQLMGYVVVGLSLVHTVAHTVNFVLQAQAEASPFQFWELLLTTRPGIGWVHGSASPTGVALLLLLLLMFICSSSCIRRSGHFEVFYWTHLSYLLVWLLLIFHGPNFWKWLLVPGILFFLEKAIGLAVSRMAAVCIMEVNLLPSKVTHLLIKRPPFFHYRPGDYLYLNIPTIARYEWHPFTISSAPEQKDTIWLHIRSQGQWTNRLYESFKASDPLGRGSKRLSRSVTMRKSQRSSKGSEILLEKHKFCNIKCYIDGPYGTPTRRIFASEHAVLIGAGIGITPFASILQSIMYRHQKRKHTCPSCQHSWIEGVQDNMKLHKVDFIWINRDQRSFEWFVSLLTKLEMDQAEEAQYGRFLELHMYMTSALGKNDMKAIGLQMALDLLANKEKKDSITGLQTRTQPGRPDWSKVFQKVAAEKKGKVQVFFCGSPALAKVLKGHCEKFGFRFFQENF

[11] = A549 cell viability effects, profiling panel, calcein-AM fluorescence, 48 h, basal (AID 1162); conditions: higher = more signal; also: test concentration not given here
[12] = adipocyte viability effects, profiling panel, cell-based, 3T3-L1 adipocytes, calcein-AM fluorescence, 48 h, basal (AID 1163); conditions: 3T3-L1 adipocytes viability, higher = more signal; also: test concentration not given here
[13] = HepG2 cell viability effects, profiling panel, calcein-AM fluorescence, 48 h, basal (AID 1164); conditions: higher = more signal; also: test concentration not given here
[14] = MM1S cell viability effects, profiling panel, calcein-AM fluorescence, 48 h, basal (AID 1165); conditions: higher = more signal;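 also: viability of MM1S multiple myeloma cells under basal unstimulated conditions; test concentration not given here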
[15] = basal RPMI8226 viability, no added stimulus, profiling panel, cell-based, calcein-AM fluorescence, 48 h, PK04 Diversity Set (AID 1166); conditions: RPMI8226 myeloma viability, higher = more signal;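 also: cells grown under basal conditions without added stimulus; test concentration not given here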
[16] = basal HepG2 mitochondrial membrane potential changes, profiling panel, cell-based, JC-1 fluorescence, 24 h, 100 nL compound (AID 1167); conditions: higher = more signal; also: test concentration not given here
[17] = basal 3T3-L1 adipocyte mitochondrial potential changes, profiling panel, cell-based, JC-1 fluorescence, 3T3-L1 adipocytes, 24 h, 100 nL compound (AID 1168); conditions: JC-1 mitochondrial fluorescence, higher = more signal, called active from +8 up or from −8 down; also: test concentration not given here
[18] = basal RPMI8226 mitochondrial membrane potential changes, profiling panel, cell-based, JC-1 fluorescence, 24 h, 100 nL compound (AID 1169); conditions: RPMI8226 myeloma, JC-1 mitochondrial potential fluorescence, higher = more signal; also: test concentration not given here
[19] = basal MM1S mitochondrial membrane potential changes, profiling panel, cell-based, JC-1 fluorescence, 24 h, 100 nL compound (AID 1170); conditions: higher = more signal; also: test concentration not given here
[20] = A549 lung cancer cell viability effects, profiling panel, resazurin fluorescence, 24 h, PK04 Diversity Set (AID 1171); conditions: higher = more signal, called active from +8 up or from −8 down; also: test concentration not given here

SMILES | z-score [1] | composite z-score [2] | z-score [3] | z-score [4] | z-score [5] | z-score [6] | z-score [7] | z-score [8] | z-score [9] | z-score [10] | z-score [11] | z-score [12] | z-score [13] | z-score [14] | z-score [15] | z-score [16] | z-score [17] | z-score [18] | z-score [19] | z-score [20]
CC(C)CNC(=O)[C@@H]1c2ccccc2C(=O)N(CC23CC4CC(CC(C4)C2)C3)[C@H]1c1ccc(CO)cc1 | 0.075 (inactive) | -0.0559 | 0.317 (inactive) | -0.93 (inactive) | -0.348 (inactive) | -1.22 (inactive) | 0.84 | -0.234 (inactive) | -0.616 (inactive) | -1.78 | 0.226 | 0.918 | 0.537 | 0.107 | -0.35 | 1.38 | 1.64 (inactive) | -0.217 | -0.0634 | 0.915 (inactive)
COCCOC(=O)N1C(=O)[C@@]2(c3cc(C#CC4(O)CCCCCC4)ccc31)[C@H](C(=O)N1CCc3cc(OC)c(OC)cc3C1)[C@H]1C(=O)O[C@H](c3ccccc3)[C@H](c3ccccc3)N1[C@@H]2c1ccc(O)cc1 | 1.27 (inactive) | 0.176 | 1.31 (inactive) | 0.735 (inactive) | 1.89 (inactive) | 0.712 (inactive) | 0.278 | 2.19 (inactive) | 0.296 (inactive) | 0.725 | -0.635 | 1.29 | 0.582 | -1.06 | -0.964 | -0.145 | -0.093 (inactive) | -1.06 | 0.318 | -0.311 (inactive)
O=C1OCCC/C=C\[C@H]2OC34C=CCN(Cc5ccccc5)C(=O)[C@H]3N(CCCCCO)C(=O)[C@@H]4C12 (stereo not given in full) | 0.435 (inactive) | -0.094 | -0.457 (inactive) | -0.172 (inactive) | -0.123 (inactive) | -0.354 (inactive) | -0.412 | 1.17 (inactive) | 0.487 (inactive) | 1.76 | 0.379 | 0.65 | 0.414 | 1.03 | -0.42 | -0.0205 | -0.0419 (inactive) | 0.803 | -0.322 | 1.37 (inactive)
C[N+](C)(C)CCCCCCNC(=O)[C@@H]1C[C@@H]2C(=O)N[C@@H](Cc3ccccc3)C(=O)N2[C@@H]1c1ccc(O)cc1 | 0.38 (inactive) | 0.286 | 3.42 (inactive) | 0.0655 (inactive) | -0.406 (inactive) | 0.0311 (inactive) | -0.491 | 0.627 (inactive) | 0.203 (inactive) | 0.0921 | -0.428 | -0.482 | 0.223 | 0.337 | -0.0064 | -1.12 | -0.055 (inactive) | -0.862 | -0.401 | 0.47 (inactive)
CC(C)C[C@@H]1NC(=O)[C@@H]2C[C@H](C(=O)O)[C@H](c3ccc(O)cc3)N2C1=O | 2.59 (inactive) | 0.013 | 4.56 (inactive) | 0.677 (inactive) | -0.641 (inactive) | 0.179 (inactive) | 1.09 | 0.304 (inactive) | 0.398 (inactive) | -0.107 | 0.704 | 0.37 | 0.285 | -1.32 | 0.126 | 0.962 | -0.773 (inactive) | -0.49 | 0.3 | 1.64 (inactive)
COCC(=C=CC[C@@H](O)c1ccc(OCCO)cc1)C[C@@H](O)COCc1ccccc1 | 1.81 (inactive) | 0.0299 | 7.41 (inactive) | 0.416 (inactive) | 0.766 (inactive) | -0.756 (inactive) | 2.43 | -1.16 (inactive) | -0.479 (inactive) | -2.03 | 0.517 | 0.657 | 0.712 | 0.105 | 0.0253 | -1.77 | 0.914 (inactive) | -0.725 | -1.03 | 0.583 (inactive)
COC(=O)[C@@H]1N=C(c2ccc(OCCCO)cc2)O[C@@H]1c1ccccc1CN=[N+]=[N-] | 0.664 (inactive) | 0.881 | 25 (active) | 9.39 (active) | -0.5 (inactive) | 1.33 (inactive) | -0.239 | -0.817 (inactive) | 0.827 (inactive) | 0.0949 | 0.432 | -0.446 | -0.198 | -0.329 | -0.717 | -1.07 | 1.43 (inactive) | -0.16 | -0.741 | 1.07 (inactive)
COC(=O)C1=CC(CCCO)=CC(c2ccc(CN3CCCC3)cc2)N(Cc2sc3ccccc3c2Cl)C=C1C(=O)OC (stereo not given) | 1.68 (inactive) | 1.17 | 3.27 (inactive) | -0.28 (inactive) | -0.235 (inactive) | -1.02 (inactive) | 1.6 | 0.613 (inactive) | 0.311 (inactive) | 0.116 | 1.38 | 0.0739 | 1.72 | 0.217 | 0.662 | 4.71 | 0.531 (inactive) | 0.393 | 2.3 | -0.142 (inactive)

Source: PubChem BioAssay
